# Out of some 63,000 compounds screened, about 1,100 (1.7%) were called active.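 How the source made its calls: active means compounds whose percent cytotoxicity in the single-dose primary screen, scaled between solvent and toxic-drug controls, exceeds 50; inactive means the rest.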 Only a selection was taken, and actives are over-represented in it overall. Potency and affinity values are given separately.
# Experiment: cytotoxicity in KRAS-transformed pancreatic duct cells, primary screen, cell-based, fluorescence, HTS (AID 431);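 further: 0% = DMSO solvent wells and 100% = doxorubicin-treated wells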
# Conditions: HPDE-C7K KRASV12 cells, Alamar Blue viability, 48 h; at 10 µM; hits give high values
row,SMILES,cytotoxicity
1,OC1C[N+]2(CCCCC2)C1,-0.4% (inactive)
2,CCc1nc(NCC2CCCO2)c2oc3ccccc3c2n1 (configuration not stated),-29.3% (inactive)
3,CCOC(=O)Cc1nnc2c(Nc3ccc(Cl)cc3)nc3nonc3n12,70.2% (active)
4,O=C(CSc1nnc(Cc2ccccc2)o1)N1CCc2ccccc21,-9.6% (inactive)
5,CC(C)NC(=O)c1ccccc1-c1nc(-c2ccccc2Cl)no1,6% (inactive)
6,CCCCCn1c(CN2CCCCC2CC)nc2c1c(=O)n(C)c(=O)n2C (configuration not stated),8.3% (inactive)
7,O=C(Nc1ncnc2sc3c(c12)CCCCC3)c1ccco1,7.3% (inactive)
8,COc1ccccc1C(=O)N1CCN(c2cccc(Cl)c2)CC1,31.3% (inactive)
9,CCCCn1c(SCC(=O)NCc2ccco2)nnc1-c1ccoc1C,-26.4% (inactive)
10,O=C1CCCc2sc3c(c2N1)CCCCC3,6.3% (inactive)
11,O=C(NCc1ccco1)N1c2ccccc2Sc2ccccc21,7.5% (inactive)
12,CCOC(=O)CSc1nc2cc(C)ccc2cc1C#N,-2.4% (inactive)
13,CCOC(=O)C1=C(CSc2nc3c(cc2C#N)CN(C)CC3)OC(N)=C(C#N)C1c1ccccc1 (configuration not stated),14.3% (inactive)
14,COc1ccc(-c2nnc(Nc3nc4c(OC)cccc4s3)o2)cc1,59.3% (active)
15,COc1cc(S(=O)(=O)N2CCCC3(CCCCC3)C2)ccc1-n1cnnn1,76% (active)
16,COC(=O)CC1Oc2ccccc2N(Cc2ccc(C)cc2)C1=O (configuration not stated),1.3% (inactive)
17,COc1ccc(C(=O)c2ccc(N3CCOCC3)cc2)c(OC)c1,4.5% (inactive)
18,CCN(CC)c1ccc2cc(NC(=O)CCC(=O)O)c(=O)oc2c1,15.5% (inactive)
19,Cc1nnc(SCC(=O)Nc2nsc(-c3ccccc3)n2)s1,11.4% (inactive)
20,COc1ccc(NC(=O)c2ccc(-n3nc(C)c[n+]3[O-])cc2)cc1,-7.1% (inactive)
21,CCOC(=O)C(Cc1ccccc1)C(=O)Nc1nccs1 (configuration not stated),15.3% (inactive)
22,O=C(c1cccc(COc2ccc(Cl)cc2Cl)c1)N1CCN(c2ccccn2)CC1,99% (active)
23,CCOC(=O)c1c(C)[nH]c(C(=O)OC/C(O)=C(\C#N)c2nc3ccccc3[nH]2)c1C,81.8% (active)
24,CCOC(=O)c1c(C)oc2c1c1c(c3ccccc32)OCN(Cc2cccnc2)C1,29.9% (inactive)
25,O=C(OCc1nc2ccccc2s1)c1cccc(S(=O)(=O)N2CCOCC2)c1,4.7% (inactive)

row,SMILES,cytotoxicity
1,O=C(NC1CCCCC1)c1sc(=S)n2c1[nH]c(=O)c1ccccc12,77.2% (active)
2,O=C(NCc1ccncc1)c1ccc(Br)o1,-21.6% (inactive)
3,Clc1ccc2oc(-c3ccccc3)nc2c1,3.5% (inactive)
4,O=C(COc1ccc(Cl)cc1Cl)NCCCn1ccnc1,1.3% (inactive)
5,COc1ccc(Br)cc1C(=O)Nc1ccc(O)cc1,-14.3% (inactive)
6,COc1cc2cc(C)c(SCC(=O)N3CCOCC3)nc2cc1OC,-9.8% (inactive)
7,Cc1ccc(C(=O)N(CC(=O)NC2CCCC2)Cc2cccs2)s1,5.4% (inactive)
8,Cc1ccc(C(=O)/C=C/Nc2cccc(O)c2)cc1,60.9% (active)
9,Cc1ccc(C2N(c3cccc(Cl)c3)C(=O)C3CCCN32)o1 (configuration not stated),-0.1% (inactive)
10,Cc1ccccc1S(=O)(=O)Cc1ccc(C(=O)NCCN2CCN(Cc3ccccc3)CC2)o1,3.7% (inactive)
11,CC(C)Cc1nc(N2CCN(C(=O)C(C)C)CC2)c(C#N)c2c1CCC2,-14.5% (inactive)
12,COc1ccccc1NC(=O)C1=C(C)NC(SCC(=O)c2ccccc2)=C(C#N)C1c1ccco1 (configuration not stated),27.2% (inactive)
13,Nc1c(C(=O)NC2CCCC2)c2nc3ccccc3nc2n1N,10.7% (inactive)
14,CC1CCN(c2nc3c(c(=O)n(C)c(=O)n3C)n2CCSc2nc3ccccc3s2)CC1,-22% (inactive)
15,CCOC(=O)Cc1csc(NC(=O)CSc2ncnc3c2cnn3-c2ccccc2Cl)n1,50% (active)
16,COc1ccc(/C=N/n2c(N)nc3ccccc32)cc1OC,-9.4% (inactive)
17,CCc1nnc(NC(=O)c2ccc(S(=O)(=O)N3CCCCC3C)cc2)s1 (configuration not stated),-7.7% (inactive)
18,CCOC(=O)C1=C(C)NC(SCc2cc(=O)[nH][nH]2)=C(C#N)C1c1cccs1 (configuration not stated),41.8% (inactive)
19,CC(C)(C)c1ccc(Cn2nnc3c(=O)[nH]c(C4CCN(C(=O)Cc5cccs5)CC4)nc32)cc1,8.5% (inactive)
20,Cc1ccc(-c2c(C)c(-c3ccc(F)cc3)nc(N)c2C#N)o1,19.3% (inactive)
21,CC(=O)Oc1ccc(N(C(C)=O)S(=O)(=O)c2cccs2)cc1,8.2% (inactive)
22,Cc1c(C(=O)OCC(C)C)[nH]c2c1C(=O)CC(c1ccco1)C2 (configuration not stated),66.2% (active)
23,CCOC(=O)c1ccccc1NC(=O)COC,-2.8% (inactive)
24,O=S(=O)(c1ccc(N2CCOCC2)cc1)N1CCOCC1,-6.3% (inactive)
25,CCOC(=O)c1c(CN2CCCCC2)n(C)c2cc(Br)c(OC)cc12,16.9% (inactive)

row,SMILES,cytotoxicity
1,COc1ccc(CCNC(=O)CSc2nc(N)c3c(C)c(C)oc3n2)cc1OC,4.3% (inactive)
2,CN1C(=O)CSc2ccc(NC(=O)Nc3ccccn3)cc21,-13.1% (inactive)
3,Cc1ccccc1Cn1cc(NC(=O)c2noc3c2CC(C(C)(C)C)CC3)cn1 (configuration not stated),-6.5% (inactive)
4,c1ccc(Cn2nnnc2CN2CCN(Cc3ccc4c(c3)OCO4)CC2)cc1,-0.4% (inactive)
5,CCC1CCCCN1c1nc(-c2ccncc2)nc2ccccc12 (configuration not stated),-15.6% (inactive)
6,CC(C)[C@H](NC(=O)OC(C)(C)C)c1nnc(S(=O)(=O)Cc2c(F)cccc2Cl)o1,-5.9% (inactive)
7,CCNC(=O)C1CC(=O)N(Cc2ccc3c(c2)OCO3)C(=Nc2ccc(F)cc2)S1 (configuration not stated),62.1% (active)
8,N#Cc1c(N)oc(-c2ccccc2)c1-c1ccccc1,-9.5% (inactive)
9,O=c1oc(-c2cccs2)nc2sc3c(c12)CCCCC3,43.5% (inactive)
10,CCCCOc1ccccc1C1CC(=O)NC2=C1C(=O)CCC2 (configuration not stated),60.3% (active)
11,CCCCn1c(-c2nonc2NC(=O)c2ccccc2Cl)nc2ccccc21,53.9% (active)
12,O=C(Nc1nc2ccccc2[nH]1)c1ccc(F)cc1,-12% (inactive)
13,COc1ccc(C(=O)Nc2nc(-c3cccs3)cs2)cc1,38% (inactive)
14,CCn1c(SCC(=O)Nc2ccc3c(c2)c2ccccc2n3CC)nnc1-c1cnccn1,12.2% (inactive)
15,COC(=O)C1=C(C)N=C2SCCC(=O)N2C1c1cccs1 (configuration not stated),12.3% (inactive)
16,CC(=O)C1=C(C)OC(N)=C(C#N)C1c1ccco1 (configuration not stated),-7.5% (inactive)
17,O=C(Nc1ccccc1Cl)N1CCN(c2ccc3nnc(-c4ccc(F)cc4)n3n2)CC1,19.5% (inactive)
18,N#Cc1c(NC(=O)CCN2C(=O)c3ccccc3C2=O)oc(-c2ccccc2)c1-c1ccccc1,2.4% (inactive)
19,CNc1cc(C)nc(-n2nc(C)cc2C)n1,-14.9% (inactive)
20,CCOc1ccccc1Nc1ccc(C(=O)O)cc1NC(C)=O,0.6% (inactive)
21,Cc1ccc(Nc2nc(CSc3nnnn3-c3ccccc3)cs2)cc1,39.8% (inactive)
22,CCCC(=O)c1cc(F)c(N2CCN(C(=O)OCC)CC2)cc1C,-0.7% (inactive)
23,O=C(Nc1ccc2c(c1)oc1ccccc12)c1ccncc1,7.8% (inactive)
24,CCCCCOc1ccc(NS(C)(=O)=O)cc1,-26.8% (inactive)
25,Cc1ccccc1S(=O)(=O)Cc1ccc(C(=O)N2CCN(c3ccc(F)cc3)CC2)o1,3.3% (inactive)

row,SMILES,cytotoxicity
1,CCOc1cc(-c2nc(-c3ccc(C)nc3OC)no2)cc(OCC)c1OCC,-15% (inactive)
2,c1ccc(Cn2nnnc2CN2CCCC2)cc1,-11% (inactive)
3,CSc1nc(SCC(=O)NCc2ccco2)c2c3c(sc2n1)CN(C)CC3,4.2% (inactive)
4,Cc1nc(-c2ccc(C(=O)O)cc2)cs1,-9.4% (inactive)
5,CCn1c2ccccc2c2cc(N)ccc21,22.9% (inactive)
6,COc1cc2c(=O)n(-c3ccc(C)cc3)c(=O)n(CC(=O)c3ccc4c(c3)OCO4)c2cc1OC,2.3% (inactive)
7,CC(C)COc1ccc(C2NC(=O)NC2=O)cc1 (configuration not stated),3.8% (inactive)
8,COc1ccc2c(c1)Sc1ccccc1N2CCN(C)C,27.8% (inactive)
9,CC1(C)Cc2c(sc3c2c(=N)n(Cc2ccco2)c(=O)n3CC(=O)Nc2ccccc2)CO1,8.6% (inactive)
10,CN(C)c1ccc(C(=O)Nc2nnc(-c3ccc(Cl)cc3)o2)cc1,17.7% (inactive)
11,CCOc1ccc(-n2cnnn2)cc1S(=O)(=O)NCc1ccccc1,4.1% (inactive)
12,CCCCCC1CC(CC(=O)O)C(=O)O1 (configuration not stated),-13.6% (inactive)
13,COc1ccc2oc(-c3ccccc3)c(C(N)=O)c2c1,-8.2% (inactive)
14,N#Cc1nc(Cc2ccccc2)oc1NCc1cccnc1,-11.2% (inactive)
15,CCOc1ccc(NC(=O)CCS(=O)(=O)c2ccc3c(c2)CCCN3C(C)=O)cc1,-19.8% (inactive)
16,COc1ccc(-c2noc(COc3ccc(C)c(C)c3)n2)cc1OC,4.5% (inactive)
17,CCc1ccc2c(COC(=O)c3n[nH]c4ccccc34)cc(=O)oc2c1,17.5% (inactive)
18,C=CCn1c(Cc2csc(N)n2)nnc1SCc1ccc(C(=O)OC)cc1,-10.3% (inactive)
19,O=C(Nc1nc2c(s1)CCc1ccccc1-2)c1ccco1,5.1% (inactive)
20,Cc1cc(C)c(C#N)c(Nc2ccc3c(c2)OCCO3)n1,11.2% (inactive)
21,O=C(CN1CCCC(O)C1)N1c2ccccc2Sc2ccc(C(F)(F)F)cc21 (configuration not stated),-4% (inactive)
22,O=C(Cc1coc2ccc3ccccc3c12)N1CCN(c2ncccn2)CC1,0.6% (inactive)
